Publication PMC11006913

Target: HOXA2 (Homo sapiens, UniProt O43364 129-215)
Assay: PBM; 200 nM protein, PBS
Details: dsDNA, one strand shown

Chain of HOXA2 (O43364 129-215): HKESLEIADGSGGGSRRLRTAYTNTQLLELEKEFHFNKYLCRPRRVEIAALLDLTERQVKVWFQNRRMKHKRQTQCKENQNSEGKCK

| Sequence | binding signal |
| --- | --- |
| CGCCGGAC | 7.32 upbm affinity estimate (log intensity, higher = more binding, comparable within an allelic series) |
| CTCAGGCC | 7.06 upbm affinity estimate (log intensity, higher = more binding, comparable within an allelic series) |
| GCGCGGCA | 6.94 upbm affinity estimate (log intensity, higher = more binding, comparable within an allelic series) |
| GAACCGGC | 7.09 upbm affinity estimate (log intensity, higher = more binding, comparable within an allelic series) |
| CGCGCCCC | 7.21 upbm affinity estimate (log intensity, higher = more binding, comparable within an allelic series) |

Target: VAX1 (Homo sapiens, UniProt Q5SQQ9 86-172, K157R)
Sequence (Q5SQQ9 86-172 K157R): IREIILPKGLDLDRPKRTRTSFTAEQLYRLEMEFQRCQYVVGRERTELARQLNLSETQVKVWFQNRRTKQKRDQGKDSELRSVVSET
Assay: PBM; 200 nM protein, PBS
Details: dsDNA, one strand shown

| Sequence | binding signal |
| --- | --- |
| CCGGACGC | 7.16 upbm affinity estimate (log intensity, higher = more binding, comparable within an allelic series) |
| CTTGGGCC | 6.93 upbm affinity estimate (log intensity, higher = more binding, comparable within an allelic series) |
| CGCCCAGA | 7.49 upbm affinity estimate (log intensity, higher = more binding, comparable within an allelic series) |
| CGCGCCCC | 7.04 upbm affinity estimate (log intensity, higher = more binding, comparable within an allelic series) |
